Screening results as filed in PubChem.
A selection: hits, their analogues and other compounds. The true share with any hit is near 12%.
BAZ2B inh: BAZ2B (human) inhibition; AID 504333; 360,000 tested, 4.4% active; Q9UIF8; Potency, µM (titrated, usually from 114 µM), inactives show top-dose activity change, negative = inhibition, actives largely listed as inhibitors; AlphaScreen BAZ2B-H3K14Ac peptide displacement; note: % is set by controls: 0 for no effect and ±100 for the full control effect; nearly all actives have a fitted effect of over 60% in size
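Multi-concentration screen (max 110 uM) measuring displacement of acetylated histone H3 peptide from BAZ2B by AlphaScreen, using 50 nM protein, 50 nM peptide and 10 ug/mL streptavidin donor plus Ni-chelate acceptor beads.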
JMJD2A Tudor: blocks the human JMJD2A Tudor domain; AID 504339; 390,000 tested, 4.4% active; Potency, µM (doses to about 114 µM), without a hit: at the highest dose activity change, negative = inhibition, actives largely listed as inhibitors; AlphaScreen JMJD2A-Tudor / H3K4me3 peptide binding; note: % is set by controls: 0 for no effect and ±100 for the full control effect; nearly all actives have a fitted effect of over 50% in size
HP1b chromo inh: blocks HP1-beta chromodomain binding to methylated histone tails | 390,000 tested, 0.56% active | Potency, µM (highest dose often 114 µM), inactives show at the top dose activity change, negative = inhibition, hits mostly inhibitors | AID 540317 | P83916 | AlphaScreen HP1-beta / biotin-H3K9me3 peptide binding; note: nearly all actives have a fitted effect of over 70% in size
Target sequence (P83916 whole entry, looked up): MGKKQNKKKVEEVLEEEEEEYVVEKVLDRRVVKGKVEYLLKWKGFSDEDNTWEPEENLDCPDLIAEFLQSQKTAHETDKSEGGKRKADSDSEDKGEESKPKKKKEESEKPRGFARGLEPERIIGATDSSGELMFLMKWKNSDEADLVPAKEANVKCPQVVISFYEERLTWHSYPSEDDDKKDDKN
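HP1-beta protein (50 nM final) preincubated 30 min at room temperature with biotinylated H3(1-18)K9me3 peptide (50 nM) in PBS pH 7.4, 0.01% Tween-20, then compound added for 30 min. AlphaScreen streptavidin donor/nickel chelate acceptor beads (10 ug/mL final), 30 min dark, luminescence read.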
Sfp PPTase inh: Sfp phosphopantetheinyl transferase inhibition; Q9F4F7; Biochemical Sfp PPTase activity, qHTS; Potency, µM, for the others: largest response in the series, negative = inhibition, most hits filed as inhibitors; 310,000 tested, 3.5% active; AID 1490;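 note: the enzyme is Sfp with the accession as filed and its product quenches rhodamine fluorescence; 0% = enzyme reaction without inhibitor and -100% = no enzyme wells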
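Buffer: 50 mM Hepes-Na pH 7.6, 10 mM MgCl2, 0.01% Nonidet P-40, 0.01% BSA. Enzyme 15 nM, pre-exposed to compound 15 min; substrates then added and fluorescence change tracked over 30 min.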
G9a block: blocks human histone lysine methyltransferase G9a; Q96KQ7; G9a H3K9 monomethylation, AlphaScreen, 2 h; Potency, µM (highest dose often 102 µM), without a hit: top-dose activity, negative = inhibition, hits mostly inhibitors; 350,000 tested, 8.8% active; note: % is set by controls: 0 for no effect and ±100 for the full control effect; nearly all actives have a fitted effect of over 75% in size
Target sequence (Q96KQ7 913-1193 limits assumed): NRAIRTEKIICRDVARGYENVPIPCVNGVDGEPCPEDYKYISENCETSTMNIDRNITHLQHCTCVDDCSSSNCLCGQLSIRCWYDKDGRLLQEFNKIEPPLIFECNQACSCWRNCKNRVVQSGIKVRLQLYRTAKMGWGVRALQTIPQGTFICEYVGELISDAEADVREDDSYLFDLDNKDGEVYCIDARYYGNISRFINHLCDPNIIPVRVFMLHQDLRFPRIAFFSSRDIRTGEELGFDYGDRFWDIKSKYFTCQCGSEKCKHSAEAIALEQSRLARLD
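G9a (20 nM) preincubated 15 min RT with compounds, then 500 nM biotinylated H3K9 peptide and 20 uM SAM added; 2 h RT reaction. Monomethyl-H3K9 product detected by AlphaScreen with anti-H3K9me1 antibody, streptavidin donor and anti-rabbit IgG acceptor beads.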
L3MBTL1 inh: blocks human L3MBTL1. Q9Y468. AlphaScreen L3MBTL1–H3K9me1 peptide binding. Potency, µM (series often up to 57.1 µM), for the others: top-dose activity, negative = inhibition, hits mostly inhibitors. 230,000 tested, 0.66% active; note: % is set by controls: 0 for no effect and ±100 for the full control effect; nearly all actives have a fitted effect of over 60% in size
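Displacement of a biotinylated histone H3(1-15) peptide monomethylated at Lys9 (75 nM) from L3MBTL1 (50 nM) was measured by AlphaScreen after a 30 min room-temperature compound incubation; cefsulodin titration served as intraplate control.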
The depositor's hits bear a star; ? = inconclusive; / = no result shown; [ ] = remark or other dose. Calls come from the whole dose curve; as a rule, active = well fitted curve in the direction sought with a large enough effect; inconclusive = small, poorly fitted or top-dose-only effect, or another doubt; inactive = no such curve, though single readings can be large; an effect the other way counts as inactive or inconclusive. Potency is the fitted concentration of half-maximal effect.

SMILES	BAZ2B inh	JMJD2A Tudor	HP1b chromo inh	Sfp PPTase inh	G9a block	L3MBTL1 inh
COc1cccc(-n2nc(C#N)c(Cl)cc2=O)c1	-23%	-27%	75%	2%	50µM*	/
CCOc1ccc(NC(=O)c2c(NCc3ccc(C)o3)sc3c2CCCCC3)cc1	-22%	?	8%	/	5.6µM*	/
Cc1cc(C)cc(N2C(=O)c3nccnc3C2=O)c1	1%	1%	23%	9%	-2%	5%
O=C(O)CCn1cnc2onc(-c3ccccc3Cl)c2c1=O	50µM*	50µM*	?	/	?	/
CCOC(=O)c1c(SCC(=O)Nc2nc3ccc(C)cc3s2)nc(=O)[nH]c1C	-2%	-9%	26%	/	8%[59 µM]	/
CC(Sc1nnc(N)s1)c1ccccc1Cl (stereo unspecified)	-1%	-4%	90%	17%	40µM*	/
CC(C)CCNC(=O)c1ccc(Cn2c(SCC(=O)NC(C)C)nc3ccccc3c2=O)cc1	-8%	-13%	27%[57 µM]	/	5%[59 µM]	/
O=C(NC(=S)Nc1ccccc1N1CCCC1)c1ccc([N+](=O)[O-])cc1	11µM*	25µM*	22µM*	?	11µM*	7.1µM*
COc1ccc(N(CC(=O)Nc2cc(OC)cc(OC)c2)S(=O)(=O)c2c(C)noc2C)cc1	/	-16%	17%	/	-5%[59 µM]	/
Cc1cc(N=Nc2c(O)c3ccccc3[nH]c2=O)ccc1N=Nc1ccc(C(=O)N(C)C)cc1	?	?	13%	-11%	79µM*	/
CC1CCCCC1NC(=O)CSc1ccsc1[N+](=O)[O-] (stereo unspecified)	-27%	-17%	16%	8%	-28%	-7%
Cc1cc(C)c2ccc(C)[n+]([O-])c2c1O	?	-16%	8%	-18%	13µM*	-2%
COc1cccc(CN2CCc3[nH]c(=S)[nH]c(=O)c3C2)c1	-13%	-15%	47%	-28%	45µM*	/
O=C(/C=C/c1ccc(F)cc1)NC(=S)NNC(=O)[C@H]1C[C@@H]1c1ccccc1	-3%[57.1 µM]	-14%	23%	19%	35µM*	/
CC1(C)Cc2c(sc(NC(=O)/C=C/C(=O)O)c2C#N)CO1	-9%	-8%	40%	-11%	/	-9%
COc1ccccc1-n1c(=S)sc2c(=O)n(Cc3ccco3)c(SC)nc21	-38%	?	-34%	-1%	13µM*	1%[11.4 µM]
O=C(Nc1ccccc1F)c1cnc(N2CCCCC2)c2ccccc12	25%	39%	43%[57 µM]	/	79%[59 µM]	/
Cc1ccc(NC(=O)Nc2cccs2)cc1	?	-22%	2%	18µM*	?	-9%
O=C(COC(=O)[C@@H]1CC(O)CN1S(=O)(=O)c1ccc([N+](=O)[O-])cc1)NC12CC3CC(CC(C3)C1)C2 (stereo partly specified)	-6%	-8%	13%	7%	20µM*	-1%
Cc1ccccc1CNC(=O)c1cccc(NC(=O)N2CCSc3ncccc32)c1	-20%	-4%	15%	/	-29%[59 µM]	/
CCC(C)[C@H]1CNCCN1CC1(c2ccccc2)CC1 (stereo partly specified)	10%	-22%	38%	/	13%[2.33 µM]	7%
CCOC(=O)c1sc(N2N=C(C)/C(=C\c3ccc(OCC(=O)OC)cc3)C2=O)nc1C	7%	-9%	34%	-14%	-2%	25%
CCOC(=O)c1nonc1NC(C)=O	7%	-9%[57.1 µM]	47%	28%	16%[59 µM]	8%
Cc1ccc(C(=O)Nc2onc3c2CCCC3)cc1	0%	-11%	31%	/	-7%[59 µM]	/
CCOC(=O)CN(Cc1cc(OC)cc(N(C)C)c1OC)C(=O)C1CC(CO[Si](C)(C)C(C)(C)C)=CN1C(=O)OC(C)(C)C (stereo unspecified)	/	?	-16%	-1%	/	/
COCc1cc(C2C(C(=O)c3ccco3)=C(O)C(=O)N2CCOCCO)ccc1O (stereo unspecified)	?	50µM*	-7%	1%	?	-1%
Cc1ccc(-c2noc(C3CCCN(S(=O)(=O)c4ccc5ccccc5c4)C3)n2)o1 (stereo unspecified)	-10%	-28%	-1%	-18%	35µM*	/
COc1ccc(Cl)cc1C(=O)C1CCCN(Cc2cnc(N3CCOCC3)s2)C1 (stereo unspecified)	-31%	14µM*	?	-12%	-25%	-28%
CCOc1ccc(-c2nc(-c3ccccc3)c(-c3ccccc3)[nH]2)cc1OCC	-12%	-15%	41%	/	14%[59 µM]	/
